rCAG RNA binder = binders of r(CAG) RNA repeats, primary screen, biochemical, fluorescence | r(CAG) RNA repeat, TO-PRO-1 dye displacement fluorescence | inhibition, % at 3 µM | hit rate 1.3% among 370,000 | AID 651821, 2012;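 active = inhibition above the plate cutoff, the mean of all test compounds on that plate plus 3 SD, cut at about 35% in these data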;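 note: higher means more dye released from RNA so lower well fluorescence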
ALR H2O2 inh = inhibitors of human ALR sulfhydryl oxidase, primary screen, biochemical, H2O2 detection, HRP-luminol luminescence, single point; hit rate 3.8% among 290,000; purified ALR, DTT oxidation; inhibition, % (concentration not given with the values); FAD-linked sulfhydryl oxidase ALR (Homo sapiens), P55789; AID 485317, 2010;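 active = mean replicate inhibition above about 79%, with every replicate also reaching it, limit read from the data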
Target sequence (P55789 whole entry, looked up): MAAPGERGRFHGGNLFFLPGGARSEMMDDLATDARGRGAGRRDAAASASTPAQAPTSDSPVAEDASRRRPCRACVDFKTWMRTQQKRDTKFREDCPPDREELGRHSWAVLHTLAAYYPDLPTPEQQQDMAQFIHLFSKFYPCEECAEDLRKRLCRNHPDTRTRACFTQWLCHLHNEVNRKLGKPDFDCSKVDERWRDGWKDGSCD
PHOSPHO1 block = PubChem AID 1565; Phosphoethanolamine/phosphocholine phosphatase (Homo sapiens), Q8TCT1; recombinant PHOSPHO1, absorbance phosphatase assay; inhibition, % at 13.3 µM; hit rate 1.1% among 290,000; in the data active = inhibition above about 60%
A3A deaminase = APOBEC3A ssDNA deaminase inhibitors, primary screen, selectivity assay for APOBEC3G inhibitor project, biochemical, FAM/TAMRA oligo cleavage fluorescence | DNA dC->dU-editing enzyme APOBEC-3A (Homo sapiens), P31941 | inhibition, % at 20 µM | AID 493011, 2011 | hit rate 0.41% among 330,000 | recombinant A3A, FAM/TAMRA ssDNA deamination fluorescence;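 active = at least 40% inhibition at 20 µM here, with at most 30% in a related deaminase screen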
aDG glyco up = activators of alpha-DG glycosylation, primary screen, uHTS, Pro5-aDG cells, AlphaScreen; alpha-DG glycosylation AlphaScreen (IIH6); 0% Pro5, 100% B10-LARGE cell signal; activation, % at 10 µM; hit rate 0.22% among 360,000; AID 624168, 2012;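 active = activation of at least 8% versus controls, or a plate z-score of at least 8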;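 note: Pro5 are CHO cells carrying HIG-tagged alpha-DG that lacks glycosylation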
APOBEC3G inh = APOBEC3G DNA deaminase inhibitors, primary screen, biochemical, fluorescence, single-stranded DNA substrate, uHTS | DNA dC->dU-editing enzyme APOBEC-3G (Homo sapiens), Q9HC16 | hit rate 0.28% among 330,000 | recombinant A3G, ssDNA deamination FAM/TAMRA fluorescence | inhibition, % at 20 µM;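 active = inhibition of at least 40% at 20 µM, with no more than 30% in the related APOBEC3A deaminase screen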
Target sequence (Q9HC16 whole entry, looked up): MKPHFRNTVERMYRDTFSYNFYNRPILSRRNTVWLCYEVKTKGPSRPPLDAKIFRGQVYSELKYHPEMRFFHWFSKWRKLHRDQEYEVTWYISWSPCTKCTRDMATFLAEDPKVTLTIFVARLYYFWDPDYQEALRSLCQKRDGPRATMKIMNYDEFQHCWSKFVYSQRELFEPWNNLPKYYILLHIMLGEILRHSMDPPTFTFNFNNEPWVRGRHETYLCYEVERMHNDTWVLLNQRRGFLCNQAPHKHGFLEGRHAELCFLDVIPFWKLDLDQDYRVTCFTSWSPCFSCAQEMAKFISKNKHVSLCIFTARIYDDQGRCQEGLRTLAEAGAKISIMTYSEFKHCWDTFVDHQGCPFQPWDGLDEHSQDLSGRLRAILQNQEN
Hits are given with their value. Compounds with a hit are over-represented: about 5.4% of the library has one in this group of screens.

How did CCN(CC)S(=O)(=O)c1ccc2oc(Nc3ccc(OC)cc3)nc2c1 do in these assays?
rCAG RNA binder: inactive; ALR H2O2 inh: inactive; PHOSPHO1 block: inactive; A3A deaminase: inactive; aDG glyco up: inactive; APOBEC3G inh: inactive

What do the screens show for `COc1cccc(-c2nc(CS(=O)CC(=O)NCCc3ccccc3)c(C)o2)c1` (centres undefined)?
rCAG RNA binder: inactive; ALR H2O2 inh: 98.7; PHOSPHO1 block: inactive; A3A deaminase: inactive; aDG glyco up: inactive; APOBEC3G inh: inactive

Results for COc1ccccc1Nc1n[nH]c(=S)s1 ?
rCAG RNA binder: inactive; PHOSPHO1 block: inactive; A3A deaminase: inactive; aDG glyco up: inactive; APOBEC3G inh: 57

How did CC(Oc1cccc(Cl)c1)C(=O)Nc1ccc(N2CCOCC2)cc1N1CCOCC1 (centres undefined) do in these assays?
rCAG RNA binder: inactive; ALR H2O2 inh: 98; A3A deaminase: inactive; aDG glyco up: inactive; APOBEC3G inh: inactive

How did COc1ccc(-c2csc(=Nc3ccccc3)n2CCO)cc1 do in these assays?
rCAG RNA binder: inactive; ALR H2O2 inh: 97; PHOSPHO1 block: inactive; A3A deaminase: inactive; aDG glyco up: inactive; APOBEC3G inh: inactive

Results for COc1ccc(-c2nc3ccccn3c2/N=C/c2ccc(OC)c(OC)c2)cc1O ?
rCAG RNA binder: inactive; PHOSPHO1 block: inactive; A3A deaminase: inactive; aDG glyco up: inactive; APOBEC3G inh: inactive

What do the screens show for `Nc1cccc(C(=O)Nc2ccco2)c1`?
rCAG RNA binder: inactive; ALR H2O2 inh: 98.5; PHOSPHO1 block: inactive; A3A deaminase: inactive; aDG glyco up: inactive; APOBEC3G inh: inactive

What do the screens show for `CCCCCn1nnnc1C1(C)CCCCC(=O)N1Cc1ccco1` (centres undefined)?
rCAG RNA binder: inactive

How did O=C(Cn1c(=O)[nH]c2ccccc2c1=O)N1CCN(Cc2ccc3c(c2)OCO3)CC1 do in these assays?
rCAG RNA binder: inactive; ALR H2O2 inh: inactive; PHOSPHO1 block: inactive; A3A deaminase: inactive; aDG glyco up: inactive; APOBEC3G inh: inactive

What do the screens show for `O=C(Cc1ccc(Cl)cc1)NNC(=S)NC(=O)c1cccs1`?
rCAG RNA binder: inactive; ALR H2O2 inh: 97.8; PHOSPHO1 block: inactive; A3A deaminase: inactive; aDG glyco up: inactive; APOBEC3G inh: inactive

Results for Cc1ccc(NC(=O)CSc2nc(=O)cc(N)n2CCc2ccccc2)cc1 ?
rCAG RNA binder: inactive; ALR H2O2 inh: 99; PHOSPHO1 block: inactive; A3A deaminase: inactive; aDG glyco up: inactive; APOBEC3G inh: inactive

Results for CCN(CC)c1ccc(C(=O)NN)cc1 ?
rCAG RNA binder: inactive; ALR H2O2 inh: inactive; PHOSPHO1 block: inactive; A3A deaminase: inactive; aDG glyco up: inactive; APOBEC3G inh: inactive

How did CCOc1ccccc1NC(=O)c1ccc2c(=O)n3c(nc2c1)CCCCC3 do in these assays?
rCAG RNA binder: inactive; ALR H2O2 inh: inactive; PHOSPHO1 block: 75; A3A deaminase: inactive; aDG glyco up: inactive; APOBEC3G inh: inactive

How did COC(=O)c1cc2c(c3c4cc(OC)ccc4n(S(=O)(=O)c4ccc(OC)cc4)c13)C(=O)N(Cc1ccc(C(F)(F)F)cc1)C2 do in these assays?
rCAG RNA binder: inactive

How did CCN(C1=NS(=O)(=O)c2ccccc21)N(CC)S(=O)(=O)c1ccc(C)cc1 do in these assays?
rCAG RNA binder: inactive; ALR H2O2 inh: inactive; PHOSPHO1 block: inactive; A3A deaminase: inactive; aDG glyco up: inactive; APOBEC3G inh: inactive

What do the screens show for `COc1ccc2[nH]c(C)c(CN3CCCCC3)c(=O)c2c1`?
rCAG RNA binder: inactive; ALR H2O2 inh: inactive; PHOSPHO1 block: inactive; A3A deaminase: inactive; aDG glyco up: inactive; APOBEC3G inh: inactive

What do the screens show for `O=C(Nc1ccc(OC(F)(F)F)cc1)Nc1c(-c2ccc(C(F)(F)F)cc2)nc2ncccn12`?
rCAG RNA binder: inactive

Results for CCOC(=O)c1cccc(-c2cc(C(=O)OC)c3n(c2=O)CCC3)c1 ?
rCAG RNA binder: inactive

What do the screens show for `CC(Sc1ccc(Cl)cc1)C(=O)N(C)CC(=O)Nc1ccc(N2CCOCC2)cc1` (centres undefined)?
rCAG RNA binder: inactive; ALR H2O2 inh: 92; A3A deaminase: inactive; aDG glyco up: inactive; APOBEC3G inh: inactive

How did Cc1oc(-c2ccc(Cl)cc2)nc1CS(=O)CC(=O)NC(C)c1ccccc1 (centres undefined) do in these assays?
rCAG RNA binder: inactive; ALR H2O2 inh: 98; PHOSPHO1 block: inactive; A3A deaminase: inactive; aDG glyco up: inactive; APOBEC3G inh: inactive

Results for COc1cc(C(=O)N/N=C(\C)Cn2nc([N+](=O)[O-])cc2C)ccc1O ?
rCAG RNA binder: inactive; ALR H2O2 inh: 83; PHOSPHO1 block: inactive; A3A deaminase: inactive; aDG glyco up: inactive; APOBEC3G inh: inactive

What do the screens show for `CCOC(=O)C1=C(C)N=c2s/c(=C\c3ccc(C(=O)O)cc3)c(=O)n2C1c1ccc(OC)cc1OC` (centres undefined)?
rCAG RNA binder: inactive; aDG glyco up: inactive

How did CCN1CCn2c3c(c4cc(Cl)ccc42)CCCC31 (centres undefined) do in these assays?
rCAG RNA binder: inactive; ALR H2O2 inh: inactive; PHOSPHO1 block: inactive; A3A deaminase: inactive; aDG glyco up: inactive; APOBEC3G inh: inactive

What do the screens show for `Cc1ccc(S(=O)(=O)N(C)c2ccc(OCC(=O)Nc3nc4ccccc4s3)cc2)cc1`?
rCAG RNA binder: inactive; ALR H2O2 inh: inactive; PHOSPHO1 block: inactive; A3A deaminase: inactive; aDG glyco up: inactive; APOBEC3G inh: inactive

How did COC(=O)[C@H](C(C)C)N1CCc2nnn(CC3CCCCC3)c2-c2ccccc2S1(=O)=O do in these assays?
rCAG RNA binder: inactive

How did CN1CCCC(CN2c3ccccc3Sc3ccccc32)C1 (centres undefined) do in these assays?
rCAG RNA binder: inactive; ALR H2O2 inh: 99; PHOSPHO1 block: inactive; A3A deaminase: inactive; aDG glyco up: inactive; APOBEC3G inh: inactive

How did Cc1cc(C)nc(NC(=O)CSc2nc3ccccc3o2)n1 do in these assays?
rCAG RNA binder: inactive; ALR H2O2 inh: inactive; PHOSPHO1 block: 69; A3A deaminase: inactive; aDG glyco up: inactive; APOBEC3G inh: inactive

Results for FC(F)c1nc2nc(Cl)c(Cl)nc2[nH]1 ?
rCAG RNA binder: inactive; aDG glyco up: inactive

How did COc1ccccc1C1CC(c2cccs2)=Nc2ccccc2S1 (centres undefined) do in these assays?
rCAG RNA binder: inactive; ALR H2O2 inh: inactive; PHOSPHO1 block: 94; A3A deaminase: inactive; aDG glyco up: inactive; APOBEC3G inh: inactive

What do the screens show for `O=C1CC(=O)N(c2ccccc2)N1c1ccccc1`?
rCAG RNA binder: inactive; ALR H2O2 inh: 97.2; PHOSPHO1 block: inactive; A3A deaminase: inactive; aDG glyco up: inactive; APOBEC3G inh: inactive

What do the screens show for `CCOC(=O)c1sc(NC(=O)CSc2nccn2C)nc1C`?
rCAG RNA binder: inactive; ALR H2O2 inh: 98.0; PHOSPHO1 block: inactive; A3A deaminase: inactive; aDG glyco up: inactive; APOBEC3G inh: inactive

Results for Cc1ccc(-c2nc(NCc3ccco3)n(C(=O)c3ccco3)n2)cc1 ?
rCAG RNA binder: inactive; PHOSPHO1 block: inactive; A3A deaminase: inactive; aDG glyco up: inactive; APOBEC3G inh: inactive

What do the screens show for `O=C(Nc1nnc(-c2ccco2)o1)c1cccc(Cl)c1`?
rCAG RNA binder: inactive; ALR H2O2 inh: 96.3; PHOSPHO1 block: inactive; A3A deaminase: inactive; aDG glyco up: inactive; APOBEC3G inh: inactive

Results for C=CCn1c(C)cc(C(=O)CSc2n[nH]c(N)n2)c1C ?
rCAG RNA binder: inactive; ALR H2O2 inh: 98; PHOSPHO1 block: 62; A3A deaminase: inactive; aDG glyco up: inactive; APOBEC3G inh: inactive

Bioassay records: PubChem, several laboratories
